Here are results for 40 molecules from PubChem BioAssay (NCATS).

Each structure is given as a SMILES string. Activity calls are given as the source filed them. The call rests on the fitted dose curve; in most records, active means well fitted curve in the direction sought with a large enough effect; inactive means no such curve, though single readings can be large or run the other way.

The target of this experiment is Alpha-galactosidase A (Homo sapiens) (UniProt P06280). In words: Counterscreen for Glucocerebrosidase Inhibitors: qHTS Assay for Human alpha-Galactosidase at pH 4.5 (AID 992). As to conditions: purified enzyme, fluorogenic substrate; series mostly up to 76.9 µM. From the text: NIH Chemical Genomics Center [NCGC]
Sequence of Alpha-galactosidase A (Homo sapiens) (P06280 whole entry, looked up): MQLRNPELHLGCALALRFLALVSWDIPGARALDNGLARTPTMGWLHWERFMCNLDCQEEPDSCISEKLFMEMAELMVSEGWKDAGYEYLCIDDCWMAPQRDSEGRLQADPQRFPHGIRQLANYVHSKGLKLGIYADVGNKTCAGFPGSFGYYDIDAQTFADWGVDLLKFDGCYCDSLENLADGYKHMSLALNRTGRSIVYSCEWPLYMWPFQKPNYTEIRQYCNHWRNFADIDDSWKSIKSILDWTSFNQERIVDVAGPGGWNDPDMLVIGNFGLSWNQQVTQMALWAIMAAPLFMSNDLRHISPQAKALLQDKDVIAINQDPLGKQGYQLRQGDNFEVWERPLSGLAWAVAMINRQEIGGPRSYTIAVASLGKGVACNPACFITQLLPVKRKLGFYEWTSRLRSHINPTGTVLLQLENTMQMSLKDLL
NIH Molecular Libraries Screening Centers Network [MLSCN]
PI Name: Zheng, Wei [NIH]
Alpha-galactosidase is a homodimeric glycoprotein that hydrolyzes the terminal alpha-galactosyl moieties from glycolipids and glycoproteins. Deficiency of this enzyme results in Fabry Disease with progressive accumulation of globotriaosylceramide and other glycosphingolipids in vascular endothelial cells that causes renal failure, myocardial infarction and stroke, and premature death in patients. It has reported that the improper folding and trafficking of alpha-galactosidase resulted from the genetic mutations may account for a significant numbers of Fabry patients. […] We optimized this alpha-galactosidase assay in 1536-well plate format for identifying the novel small molecule inhibitors with the structures other than the sugar analogs in order to develop the new pharmacological chaperones.
NCGC Assay Protocol Summary:
This is a fluorogenic enzyme assay with 4-Methylumbelliferyl alpha-D-galactopyranoside as the substrate and human […] as the enzyme preparation. Upon the hydrolysis of this fluorogenic substrate, the resulting product, […]. 4-Methyllumbelliferone, can be excited at 365 nm and emits at 440 nm which can be detected by a standard fluorescence plate reader. Data were normalized to the controls for basal activity (without enzyme) and 100% activity (with enzyme). In the AC50 values were determined from concentration-response data modeled with the standard Hill equation.
Assay buffer: 50 mM citric acid, 0.005% Tween-20, pH 4.5. (pH 4.5 is an optimal condition for this enzyme assay)
1536-well assay protocol for the human alpha-galactosidase:
(1) Add 2 ul/well of enzyme (2 nM final)
(2) Add 23 nL compounds in DMSO solution. The final titration was 0.7 nM to 77 uM.
(3) Add 1 ul of substrate (80 uM final)
(4) Incubate at room temperature for 20 min.
(5) Add 2 ul stop solution (1M NaOH and 1M Glycine mixture, pH 10)
(6) Detect the assay plate in a ViewLux plate reader (PerkinElmer) with Ex=365 nm and Em=440nm.
Keywords: Alpha-galactosidase, Fabry Disease, pharmacological chaperone, chaperone therapy, high throughput screening, alpha-galactosidase inhibitor, MLSMR, MLSCN, NIH Roadmap, qHTS and NCGC
(In general: A counterscreen serves to expose hits that act by an unwanted route or on another target.)
For the molecule `CCCN[C@@H](C)C(=O)Nc1ccccc1C`, the outcome was inactive.

Take `O=C(c1ccccc1)c1ccc2n1CC[C@H]2C(=O)O`: the outcome was inactive.

`N[C@H](C(=O)N[C@@H]1C(=O)N2C(C(=O)O)=C(Cl)CS[C@@H]12)c1ccccc1`: the molecule was called inactive.

As for `O=C(O)[C@H]1CCCN(CCC=C(c2ccccc2)c2ccccc2)C1`, the molecule was called inactive.

As to `C=CCc1ccccc1OC[C@H](O)CNC(C)C`, the result was inactive.

As to `C[C@H](NCCc1ccc(O)cc1)[C@@H](O)c1ccc(O)cc1`, the molecule was classed as inactive.

With `CC(=O)O[C@]1(C(C)=O)CC[C@@H]2[C@@H]3C=C(Cl)C4=CC(=O)[C@H]5C[C@@H]5[C@]4(C)[C@H]3CC[C@]21C`, the result was inactive.

For `C[C@@H]1c2cccc(O)c2C(O)=C2C(=O)[C@@]3(O)C(O)=C(C(N)=O)C(=O)[C@@H](N(C)C)[C@@H]3[C@@H](O)[C@@H]21`, the call was inactive.

As for `NC(=NCc1ccc(Cl)c(Cl)c1)NC(=O)c1nc(Cl)c(N)nc1N`, the outcome was inactive.

Turning to `O=C(O)CNC(=O)[C@@H](CS)Cc1ccccc1`, the call was inactive.

Take `CCN(CC)CC#CCOC(=O)[C@@](O)(c1ccccc1)C1CCCCC1`: the molecule was classed as inactive.

On to `CC(=O)O[C@@H](C)C[N+](C)(C)C`, for which the result was inactive.

As to `O[C@@](CCN1CCCCC1)(c1ccccc1)C1CCCCC1`, the result was inactive.

On to `OCCN1CCN(CC/C=C2\c3ccccc3Sc3ccc(C(F)(F)F)cc32)CC1`, for which the result was inactive.

In the case of `CN1CCc2cccc3c2[C@@H]1Cc1ccc(O)c(O)c1-3`, the call was inactive.

Consider `NC(=O)c1cc[n+](CC2=C(C(=O)O)N3C(=O)[C@@H](NC(=O)[C@H](c4ccccc4)S(=O)(=O)[O-])[C@@H]3SC2)cc1`, for which the molecule was called inactive.

As for `CC(=O)OCC1=C(C(=O)O)N2C(=O)[C@@H](NC(=O)Cc3cccs3)[C@@H]2SC1`, the molecule was called inactive.

As to `CC(C)COC[C@H](CN(Cc1ccccc1)c1ccccc1)N1CCCC1`, the outcome was inactive.

Turning to `CCn1cc(C(=O)O)c(=O)c2cc(F)c(N3CCN[C@@H](C)C3)c(F)c21`, the outcome was inactive.

Turning to `CN(C)[C@@H]1C(=O)C(C(N)=O)=C(O)[C@]2(O)C(=O)C3=C(O)c4c(O)ccc(Cl)c4[C@H](O)[C@H]3C[C@@H]12`, the molecule was called inactive.

As for `CCN1CCC[C@@H]1CNC(=O)c1cc(S(N)(=O)=O)ccc1OC`, the result was inactive.

Regarding `CC(=O)OCC1=C(C(=O)O)N2C(=O)[C@@H](NC(=O)CSc3ccncc3)[C@@H]2SC1`, the molecule was called inactive.

For the molecule `CN1C(=O)CC[C@@H]1c1cccnc1`, the molecule was classed as inactive.

In the case of `C[C@@H]1COc2c(N3CCN(C)CC3)c(F)cc3c(=O)c(C(=O)O)cn1c23`, the result was inactive.

Turning to `CC[C@H](NC(C)C)[C@H](O)c1ccc(O)c(O)c1`, the molecule was classed as inactive.

Take `CN(C)CC[C@@H](c1ccccc1)c1ccccn1`: the outcome was inactive.

Turning to `CCCN(CCC)C(=O)[C@@H](CCC(=O)O)NC(=O)c1ccccc1`, the outcome was inactive.

For `CCN(CC)CCC[C@H](C)Nc1ccnc2cc(Cl)ccc12`, the result was inactive.

As to `CC(C)(Oc1ccc([C@@H]2CC2(Cl)Cl)cc1)C(=O)O`, the molecule was classed as inactive.

As for `C[C@@H](C[N+](C)(C)C)OC(N)=O`, the result was inactive.

For the molecule `C[C@@](N)(Cc1ccc(O)c(O)c1)C(=O)O`, the outcome was inactive.

In the case of `Cc1cccc(C)c1OC[C@H](C)N`, the molecule was classed as inactive.

`C[C@@H](C(=O)O)c1cccc(C(=O)c2ccccc2)c1`: the result was inactive.

As for `C[C@@H](COc1ccccc1)N(CCCl)Cc1ccccc1`, the result was inactive.

As for `CN1Cc2c(N)cccc2[C@H](c2ccccc2)C1`, the molecule was called inactive.

For the molecule `c1ccc([C@@H]2CN3CCSC3=N2)cc1`, the outcome was inactive.

Consider `CN1[C@@H]2CC[C@H]1CC(OC(=O)[C@@H](O)c1ccccc1)C2` (stereo not given in full), for which the outcome was inactive.

`CC[C@]1(C)CC(=O)NC1=O`: the molecule was classed as inactive.

With `C[C@@H](CN(C)C)CN1c2ccccc2CCc2ccccc21`, the result was inactive.

Take `CO[C@]1(NC(=O)CSCC#N)C(=O)N2C(C(=O)O)=C(CSc3nnnn3C)CS[C@H]21`: the call was inactive.
